Screening data: PubChem BioAssay, National Center for Advancing Translational Sciences (NCATS)
Only some compounds are listed: those with a hit (about 7.6% of all), similar ones and a draw of the others.
MCF10A rerep: A quantitative high throughput screen for small molecules that induce DNA re-replication in MCF 10a normal breast cells. MCF 10A DNA re-replication, Hoechst nuclear intensity, 48 h. Potency, µM (top dose mostly 46.1 µM), actives largely listed as activators. hit rate 2.9% among 350,000; also: nearly all actives have a fitted effect of over 50% in size
KB-3-1 cytotox: qHTS assay for MDR1-selective chemotherapeutics: Primary screen using the parental adenocarcinoma cell KB-3-1. KB-3-1 viability, CellTiter-Glo ATP luminescence, 72 h. AID 1347075, 2019. Potency, µM (titrated, usually from 46.1 µM), usual class: cytotoxic. hit rate 1.4% among 400,000; also: nearly all actives have a fitted effect of over 60% in size
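Cells are dispensed, compounds pinned in, plates held at 37 °C for 72 h, then CellTiter-Glo is added and luminescence read after 10 minutes. Cell line: parental KB-3-1 in phenol-red-free DMEM, 10% FBS.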
KB-V1 MDR tox: qHTS assay for MDR1-selective chemotherapeutics: Primary screen using the drug-selected MDR subline cells KB-V1 | KB-V1 MDR cells viability, CellTiter-Glo, 72 h | hit rate 3.4% among 400,000 | Potency, µM (top dose mostly 46.1 µM), actives largely listed as cytotoxic; also: nearly all actives have a fitted effect of over 60% in size
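Drug-selected KB-V1 cells, grown in DMEM lacking phenol red with 10% FBS, receive compound titrations; after three days at 37 degrees C, surviving cell ATP is quantified by CellTiter-Glo luminescence and responses normalized and curve-fitted.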
SW480 rerep: A quantitative high throughput screen for small molecules that induce DNA re-replication in SW480 colon adenocarcinoma cells; hit rate 1.8% among 340,000; Potency, µM (top dose mostly 46.1 µM), actives largely listed as activators; SW480 DNA re-replication, Hoechst DNA content imaging, 48 h; also: nearly all actives have a fitted effect of over 55% in size
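Image-based read-out: total Hoechst fluorescence of nuclei (405 nm excitation, 500-530 nm emission), with hits raising the fraction of high-intensity nuclei. SW480 colon cells incubated 48 hr with compounds at 37 C.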
KCNH2 3.1 inh: qHTS for Inhibitors of KCHN2 3.1: Mutant qHTS | Potassium voltage-gated channel subfamily H member 2, brain isoform KCNH2 3.1 (human) | U2OS KCNH2 3.1, thallium flux FluxOr; active compounds read low | activity change, % (tested at about 1.8 µM) | hit rate 0.95% among 340,000;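 active = maximum activity change below -70%; inconclusive = maximum activity change from -70% to -50%; inactive = maximum activity change above -50%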;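 also: thallium influx rate constant from kinetic fluorescence after stimulation buffer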
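FluxOr-based Tl+ influx in U2OS cells transduced with KCNH2 3.1 virus; rate constants normalized to DMSO controls.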
KCNH2 WT inh: qHTS for Inhibitors of KCHN2 3.1: Wildtype qHTS. U2OS, BacMam KCNH2, thallium flux FluxOr; active compounds read low. hit rate 0.37% among 340,000. activity change, % at 1.84 µM;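 active = maximum activity change below -70%; inconclusive = maximum activity change between -70% and -50%; inactive = maximum activity change above -50%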
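U2OS cells were transduced with wild-type KCNH2 virus (2.03 x 10^8 / mL) for 4 h at room temperature, then cultured overnight at 37 C. Thallium flux was read with FluxOr dye. Rate constants were normalized to DMSO controls.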
Hits are given with their value; n = inactive; u = inconclusive; x = no result given; [ ] = remark or other dose. Unless noted, calls follow the shape of the dose curve; as a rule, active = well fitted curve in the direction sought with a large enough effect; inconclusive = small, poorly fitted or top-dose-only effect, or another doubt; inactive = no such curve, though single readings can be large; an effect the other way counts as inactive or inconclusive.

SMILES	MCF10A rerep	KB-3-1 cytotox	KB-V1 MDR tox	SW480 rerep	KCNH2 3.1 inh	KCNH2 WT inh
CS(=O)(=O)N(CC(=O)Nc1ccc(Br)cc1)C1CCCCC1	n	23.1µM	u	n	n	n
CCCCNC(=O)[C@@H]1CC=C[C@@H]2CCN(C3CCCCC3)C(=O)[C@@H]21	x	n	u	x	x	x
O=C(CC1SC(=Nc2ccc(OC(F)F)cc2)N(CCN2CCOCC2)C1=O)Nc1ccc(F)cc1F (stereo unspecified)	n	n	n	n	-114	-101
Cc1ccc(CN2CC(C(=O)N3CCN(S(=O)(=O)c4ccc(C)cc4C)CC3)CC2=O)cc1 (stereo unspecified)	n	n	16µM	n	n	n
Cn1c(=O)[nH]c(=O)c2c1nc(NCc1ccccc1)n2CCCc1ccccc1	n	n	12µM	n	n	n
c1ccc2c(Nc3nc(-c4ccncc4)nc4ccccc34)cccc2c1	23µM	n	n	29µM	n	n
Cc1cccc(NC(=O)CN2C(=O)N/C(=C\c3ccc(-c4cccc(C(=O)O)c4)o3)C2=O)c1	16µM	n	n	18µM	n	n
CC(=O)[C@@H]1[C@@H](C(=O)c2ccccc2)[C@]2(C(=O)Nc3ccccc32)[C@H]2C=Cc3cc(F)ccc3N12	20.6µM	u	u	u	n	n
O=C(NCc1cccnc1)C1c2ccccc2C(=O)N1C1CCCCCC1 (stereo unspecified)	n	n	18µM	n	n	n
COC(C(=O)Nc1ccc(S(=O)(=O)Nc2cccc3ccccc23)cc1)c1ccccc1 (stereo unspecified)	u	n	18.4µM	x	n	n
Cn1cc(CN2CCCC(C(=O)Nc3cccc(-n4cccn4)c3)C2)cn1 (stereo unspecified)	n	n	u	n	n	n
COc1ccccc1CNS(=O)(=O)c1cc(CN2C(=O)c3cccnc3C2=O)ccc1OC	n	n	u	n	n	n
Cc1[nH]c2ccccc2c(=O)c1C(=O)/C=C/c1ccccc1	12µM	u	15µM	u	n	n
CC(=O)Nc1ccc(OCC(O)CN2CCN(c3ccc(C)c(Cl)c3)CC2)cc1 (stereo unspecified)	n	n	n	n	n	n
COc1ccc2oc(C)c(C(N)=O)c2c1	n	n	n	n	n	n
OC(CN1CCOCC1)CN1CCOCC1	n	n	n	n	n	n
COc1ccc(S(=O)(=O)N2CCN(C(=O)c3c(C)nn(-c4ccccc4)c3C)CC2)cc1	n	n	13µM	n	n	n
CCOc1ccc(N2CC(O)(c3cccs3)[N+]3=C2CCCC3)cc1 (stereo unspecified)	n	n	n	n	-102.2	u
Cc1ccc(NC(=O)CN2CCCN(Cc3ccccc3Cl)S2(=O)=O)c(C)c1	x	n	n	x	x	x
CCCC(=Nc1ccccc1OC)C1=C(O)CC(c2ccccc2)CC1=O (stereo unspecified)	u	n	n	n	n	n
COC(=O)CCCC(=O)N1CCCC(N(C)CCc2ccccc2)C1 (stereo unspecified)	n	n	n	n	n	n
CCOCCCNC(=O)c1c[nH]c2ccc(S(=O)(=O)Nc3cccc(Cl)c3C)cc2c1=O	x	n	u	x	x	x
S=C(NCCSCc1ccccc1Cl)Nc1ccccc1	13µM	n	u	n	n	n
CN1CCN(C(=O)c2cccc(-c3cnc4cnc(-c5ccccc5Oc5ccccc5)cn34)c2)CC1	x	u	7.31µM	x	x	x
Cn1c(Cl)c(C(=O)Nc2ccc(Cl)cc2)c2ccccc21	n	8.2µM	21µM	n	n	n
SMILES	MCF10A rerep	KB-3-1 cytotox	KB-V1 MDR tox	SW480 rerep	KCNH2 3.1 inh	KCNH2 WT inh
CCN(CC)c1ccc2ccc(=O)oc2c1	u	n	n	18µM	n	n
COc1cc(CCC(=O)Nc2ccc(C)c(S(=O)(=O)N3CCCCCC3)c2)cc(OC)c1OC	n	6.51µM	3.66µM	n	n	n
O=C1c2ccccc2C(=O)c2c1oc(C(F)(F)F)c2C(=O)c1ccccc1	4.61µM	4.61µM	7.31µM	4.11µM	n	n
CCN(CC)S(=O)(=O)c1cccc(NC(=O)c2cncc(Br)c2)c1	n	n	n	n	n	n
COc1ccc(CCC(C)NC2CCCCCCC2)cc1 (stereo unspecified)	u	n	u	u	n	n
O=C(NCC1CCCN1S(=O)(=O)c1cccs1)c1cccc(Cl)c1 (stereo unspecified)	n	n	u	2.9µM	n	n
O=C(O)COc1ccccc1C=NNc1ccc([N+](=O)[O-])cc1S(=O)(=O)Nc1ccc(Cl)cc1	2.1µM	n	n	n	n	n
Cn1c(=O)[nH]c(=O)c2c1nc(SCCO)n2CCCc1ccccc1	u	n	u	n	n	n
OC(COC(c1ccc(Cl)cc1)c1ccc(Cl)cc1)CN1CCc2ccccc2C1 (stereo unspecified)	18µM	n	n	u	x	-71
CC(=O)c1ccc(N2CCN(C(=O)CNS(=O)(=O)c3ccc4c(c3)OCCCO4)CC2)c(F)c1	n	n	u	n	n	n
Cc1ccc(NC(=O)c2ccc(NC(=O)c3ccccc3)cc2)cc1C	n	23µM	18µM	u	n	n
COc1ccc(C(=O)Nc2ccccc2[N+](=O)[O-])cc1S(=O)(=O)N1CCOCC1	u	x	x	18µM	n	n
O=C(C(=O)N(Cc1ccccc1)Cc1ccccc1)c1c(-c2ccccc2)[nH]c2ccccc12	n	n	n	18µM	n	n
CC(NC(=O)Nc1ccccc1C(F)(F)F)c1c(-n2cccc2)sc2c1CCCC2 (stereo unspecified)	x	n	n	x	x	x
Cc1ccccc1N(C(=O)CNC(=O)c1ccco1)C(C(=O)NC1CCCCC1)c1cccnc1 (stereo unspecified)	n	n	u	n	n	n
COc1ccc2c(c1)nc(SCC(=O)c1ccc(Br)s1)n2C	15µM	n	u	u	n	n
O=C(CCCN1C(=O)/C(=C/c2ccccc2Cl)SC1=S)N1CCOCC1	u	u	n	u	n	n
COc1ccccc1CN(C)C(=O)c1cc(C)nc2ccccc12	u	u	u	n	n	n
Cc1c(Cc2ccccc2)sc(/N=C/c2c(O)ccc3ccccc23)c1C(N)=O	12µM	n	u	u	n	n
